TRPV1 PAM = HTS Assay for Compounds that Act as Potentiators of the Vanilloid Receptor 1. TRPV1-expressing cells, Fluo-8 calcium influx, capsaicin EC20 potentiation. AID 540277, 2011. Transient receptor potential cation channel subfamily V member 1 (Homo sapiens), Q8NER1. potentiation, % at 8.33 µM. 320,000 compounds, 0.02% hits; in the data active = potentiation above about 80%; inconclusive = between about 30% and that limit; also: 0% is about no effect
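Cells expressing TRPV1 were dye-loaded with Fluo-8 and read kinetically: 10 s baseline, 3 min after compound (agonist portion), then 2 min after EC20 capsaicin (allosteric enhancer portion). Calcium-bound dye fluorescence at 480/520 nm.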
TRPV1 agonist = HTS Assay for Compounds that Act as Agonists of the Vanilloid Receptor 1. 320,000 compounds, 0.19% hits. Transient receptor potential cation channel subfamily V member 1 (Homo sapiens), Q8NER1. activation, % at 8.33 µM. TRPV1-expressing cells, Fluo-8 calcium influx, agonist mode; in the data active = activation above about 80%; inconclusive = between about 30% and that limit; also: 0% is about no effect
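Cells expressing TRPV1 were dye-loaded with Fluo-8 and read kinetically: 10 s baseline, 3 min after compound (agonist portion), then 2 min after EC20 capsaicin (allosteric enhancer portion). Calcium-bound dye fluorescence at 480/520 nm.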
TRPML1 blocker = qHTS for Inhibitors of the Human Mucolipin Transient Receptor Potential 1 (TRPML1); 390,000 compounds, 0.02% hits; activity change, negative = inhibition, % (test concentration not listed); Mucolipin-1 (Homo sapiens), Q9GZU1; TRPML1-inducible cells, Ca2+ dye fluorescence, FDSS; active compounds read low; inhibition of EC80 agonist-evoked calcium signal; in the data active = activity change below about -50%; inconclusive = between about -30% and that limit;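 also: stimulus is agonist 54-4 at its EC80 concentration; % is scaled to controls: 0 for no effect and ±100 for the full control effect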
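Tet-induced TRPML1-DL cells loaded with Ca8 no-wash calcium dye were read kinetically on FDSS. Compound addition was followed by EC80 agonist 54-4 (4 uM final); inhibition was read over 110 s.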
TRHR ag = qHTS for Small Molecule Agonists and Allosteric Enhancers of Human TRH Receptor: Primary Screen for Agonists; Thyrotropin-releasing hormone receptor (Homo sapiens), P34981; TRHR cells, calcium flux fluo-8, FDSS agonist mode; activation, % at 2 µM; 360,000 compounds, 0.18% hits; in the data active = activation above about 30%; also: 0% is about no effect
Target sequence (P34981 whole entry, looked up): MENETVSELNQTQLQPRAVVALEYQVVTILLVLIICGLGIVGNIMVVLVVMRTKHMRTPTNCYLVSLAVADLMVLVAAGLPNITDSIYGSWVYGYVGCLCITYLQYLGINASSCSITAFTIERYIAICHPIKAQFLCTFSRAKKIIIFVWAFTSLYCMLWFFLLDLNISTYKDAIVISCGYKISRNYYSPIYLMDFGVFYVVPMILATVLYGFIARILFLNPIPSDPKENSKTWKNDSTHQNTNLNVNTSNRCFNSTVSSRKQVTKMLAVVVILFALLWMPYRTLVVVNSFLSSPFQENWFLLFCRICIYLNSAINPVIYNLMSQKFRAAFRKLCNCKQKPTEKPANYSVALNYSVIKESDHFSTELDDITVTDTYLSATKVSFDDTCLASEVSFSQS
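Steps: seed TRHR cells overnight; add fluo-8 no-wash Ca dye, RT 30 min–1.5 h; record 10 s baseline; pin-transfer compounds; monitor fluorescence 1 cycle/s for the agonist window. Calcium increases flag candidate agonists.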
TRPML1 agonist = qHTS for Agonists of the Human Mucolipin Transient Receptor Potential 1 (TRPML1); Mucolipin-1 (Homo sapiens), Q9GZU1; TRPML1-expressing cells, Ca2+ dye fluorescence, FDSS; activation, % (test concentration not listed); 410,000 compounds, 0.12% hits; AID 624414, 2012; in the data active = activation above about 50%; inconclusive = mostly about 30% to 49%; also: 0% is about no effect
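Calcium fluorescence on an FDSS kinetic reader gave the read-out. Tet-induced TRPML1-DL cells were plated overnight, dye-loaded (Ca8 with quencher, 45-90 min, room temperature, dark), then read 110 s after compound addition, and again 110 s after 4uM final 54-4 (EC80).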
TRHR enhancer = qHTS for Small Molecule Agonists and Allosteric Enhancers of Human TRH Receptor: Primary Screen for Enhancers. 360,000 compounds, 0.66% hits. TRHR cells, fluo-8 calcium fluorescence, EC20 TRH enhancement. enhancement, % at 2 µM. AID 493056, 2011. Thyrotropin-releasing hormone receptor (Homo sapiens), P34981; in the data active = enhancement above about 30%; also: 0% is about no effect
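TRHR-expressing cells loaded with fluo-8 calcium dye were read kinetically (ex 480/em 530) during compound addition, then stimulated with an EC20 of TRH (10 nM final). Enhancement of the Gq-mediated intracellular calcium response was scored.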
Starred values were filed as active, the others as inactive; ? = inconclusive; / = not tested or not shown; ! = not active in a repeat. The list is not random: actives were taken first. Their share in the collection is about 0.96%.

SMILES	TRPV1 PAM	TRPV1 agonist	TRPML1 blocker	TRHR ag	TRPML1 agonist	TRHR enhancer
O=C(NCc1ccccc1Cl)c1ccc(CS(=O)(=O)c2ccccc2)o1	1	5	11	2	3	-5
CC(=O)Nc1ccc(S(=O)(=O)NNC(=O)c2cccc([N+](=O)[O-])c2)cc1	5	-4	-7	-2	0	4
O=C(NC1CCCN(Cc2ccc(Cl)cc2)C1)c1ccnc(Cl)c1 (stereo not given)	-2	?	17	-2	0	32*
COC(=O)c1c(C)cccc1C1CN=NC12Cc1ccccc1C2=O (stereo not given)	/	/	-20	/	113*	/
O=C(O)C1(P(=O)(c2ccccc2)c2ccccc2)CCCC1	-7	1	-9	0	0	-6
CN1CCN(/C(=N\O)c2nonc2N)CC1	27	-1	26	0	2	-8
Cc1ccc(C)c(N2CCN(C(=O)c3cnn(C(C)(C)C)c3C3CCN(C(=O)OC(C)(C)C)CC3)CC2)c1	/	/	-26	17	51*	-12
Cc1ccc(OCCCN2CCOCC2)c([N+](=O)[O-])c1	-9	-1	20	1	-1	31*
ICC[n+]1csc2ccccc21	/	/	/	/	-1	/
CCOC(=O)c1ccc(S(=O)(=O)N2CCN(c3nc(-c4ccccc4)nc4ccccc34)CC2)cc1	/	/	/	/	-1	/
CCNc1nc(N2CCCN(C)CC2)nc2cc(OC)c(OC)cc12	/	/	/	/	0	/
Cc1cc2c(s1)c1cnn(Cc3ccc(-n4cncn4)cc3)c(=O)c1n2C	/	/	/	-1	/	9
CN(C)c1ccc(/C=C2\C=Cc3cc([N+](=O)[O-])ccc32)cc1	/	/	/	/	1	/
COc1ccc(/C=N/NC(=O)CNC(=O)c2ccc3c(c2)OCCO3)c(C(=O)O)c1OC	0	1	-6	0	-1	30*
CCOc1cc(C(=O)Nc2ccc3oc(-c4ccc(CC)cc4)nc3c2)cc(OCC)c1OCC	/	/	-20	1	2	36*
CCOC(=O)N1CCN(/[N+]([O-])=N/OCOC)CC1	/	/	-7	/	1	/
Cc1ccc(/C=C2\SC(=S)N(CCCC(=O)Nc3cc(C)on3)C2=O)cc1	-3	-6	-3	0	-1	0
CCOC(=O)C(CC)Sc1ccc2nnc(-c3ccc(F)cc3)n2n1 (stereo not given)	/	/	/	/	1	/
S=c1[nH]c(-c2ccccc2)cn1/N=C/c1ccccc1Br	0	5	18	2	-1	0
CCOC(=O)[C@H]1[C@H]2COc3ccc(OC)cc3[C@@H]2N2C(=O)c3ccccc3NC(=O)[C@@]12C	-7	100*	-13	0	0	1
O=C(Nc1nnc(-c2ccc(Cl)cc2)o1)c1nc2ccccc2s1	0	21	-16	22	87*	4
CCOc1ccccc1C(=O)NCC(=O)N1CCN(Cc2ccc3c(c2)OCO3)CC1	-15	?	1	0	1	33*
O=C(Cc1ccc(F)cc1)NCCc1ccc(F)cc1	6	-6	-10	-2	-2	8
COc1ccc(CC(=O)NCCCc2ccccc2)cc1OC	-22	105*	2	1	2	1
Cc1ccccc1CC(=O)NC1CCCCCC1	-29	?	-54*	0	1	-2
SMILES	TRPV1 PAM	TRPV1 agonist	TRPML1 blocker	TRHR ag	TRPML1 agonist	TRHR enhancer
Nc1ccc(/C=C/c2ccc3cccnc3c2)cc1	/	/	/	/	1	/
O=C(COC(=O)C1CCCN1C(=O)c1cccs1)c1ccccc1 (stereo not given)	-2	-1	8	0	-2	0
CN(C)c1ccc(/C=C/c2ccnc3ccc([N+](=O)[O-])cc23)cc1	/	/	/	/	1	/
CC(C)CN(C(=O)c1cccc([N+](=O)[O-])c1)c1c(N)n(CC(C)C)c(=O)[nH]c1=O	0	0	-2	-2	0	33*
Cc1cc2oc(C(=O)Nc3ccc(S(=O)(=O)N(C)Cc4ccccc4)cc3)cc(=O)c2cc1C	/	/	-11	0	0	31*
OC(Cc1ccc2ccccc2n1)c1ccccc1 (stereo not given)	/	/	/	/	-1	/
Cc1cc(N(C)C)ccc1/C=C/c1ccnc2ccccc12	/	/	/	/	17	/
COc1nc2c(s1)C(=O)NCCC2	1	-1	-28	0	0	-3
COC(=O)c1ccc(S(N)(=O)=O)o1	-2	0	22	1	-1	0
Cc1ccc(NC(=O)c2ccc(C)cc2)cc1	5	81*	14	0	1	5
CCN(CC(=O)Nc1cc(C)nn1-c1nc(C)cc(C)n1)Cc1ccccc1	30	0	-17	-1	0	33*
Cc1cc2oc3c(c(=O)c2cc1C)C(c1ccc(F)cc1)N(CCCN1CCOCC1)C3=O (stereo not given)	-18	-2	12	-1	0	37*
CCCCCCN(CCCCCC)c1ccc(/C=C/c2ccnc3ccccc23)cc1	/	/	/	/	8	/
Cc1ccc(C)c(N2CCN(S(=O)(=O)c3csc(C(N)=O)c3)CC2)c1	-1	11	1	-3	1	32*!
CCc1ccc2oc(C(=O)Nc3cccnc3)c(C)c2c1	-9	89*	/	0	/	-2
O=C(/C=C/c1ccc(F)cc1)NC(=S)N1CCOCC1	9	-2	-4	0	0	37*
CC1=C(C(=O)N2CCN(c3cccc(Cl)c3)CC2)C2(CCCCC2)OC1=O	/	/	-1	0	-1	1
C[n+]1ccc(/C=C/c2ccc([N+](C)(C)C)cc2)c2ccccc21	/	/	/	/	-1	/
CCN=C1S/C(=C\c2ccc(N3CCOCC3)cc2C)C(=O)N1CC	-3	24	-26	1	3	2
Cc1cc2ccccc2c[n+]1C1CCCCC1	/	/	/	/	0	/
C=CCn1c(N)cc(=O)nc1SCC(=O)Nc1ccc(C)cc1	2	3	-10	0	0	39*
Cc1ccc(C(=O)n2nc(C)c(S(=O)(=O)N3CCCCCC3)c2C)cc1C	/	/	0	0	1	35*
